PubChem BioAssay AID1159580 (chemical genetic matrix, 2015)
Where “and” joins values, the source holds several entries; their conditions need not be identical. Equal entries are not always repeated. In all, about 5,500 compounds went through this assay and about 2,000 (36%) were called active. Inconclusive results (about 18%) are left out. Rule as the data show it: active = normalized growth mostly below about 0.91 (no sharp cut-off); inconclusive = no clear call, values can overlap the other calls; inactive = mostly above about 0.92. Some of the results follow.

Assay: chemical genetic growth profiling, strain panel (AID 1159580);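 also: tested at 20 µM; growth read once vehicle control cultures reached saturation at 30 °C; 1 = growth at the plate median or of vehicle wells; lower values mean less growth of the strain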
Details: S. cerevisiae deletion strains, growth OD

Measured: normalized growth

CN1CCN(C2=Nc3ccccc3Oc3ccc(Cl)cc32)CC1
inactive: locus YAL013W, strain DEP1, stronger effect = lower value 0.995 and 0.98 | locus YAL021C, strain ccr4, stronger effect = lower value 0.981 | locus YAL026C, strain drs2, stronger effect = lower value 0.984 | locus YAL030W, strain snc1, stronger effect = lower value 1 | locus YAL040C, strain CLN3, stronger effect = lower value 0.979 | locus YBL061C, strain skt5, stronger effect = lower value 0.982 | locus YBR009C, strain hhf1, stronger effect = lower value 1.01 | locus YBR021W, strain FUR4, stronger effect = lower value 1.01 | locus YBR023C, strain chs3, stronger effect = lower value 1 | locus YBR171W, strain sec66, stronger effect = lower value 0.964 | locus YBR229C, strain ROT2, stronger effect = lower value 0.953 | locus YBR231C, strain swc5, stronger effect = lower value 0.988 | locus YBR279W, strain paf1, stronger effect = lower value 0.987 | locus YCL011C, strain gbp2, stronger effect = lower value 0.978 | locus YCL016C, strain dcc1, stronger effect = lower value 1 | locus YCL029C, strain bik1, stronger effect = lower value 0.994 | locus YCL061C, strain MRC1 (second series), stronger effect = lower value 0.992 | locus YCL061C, strain MRC1, stronger effect = lower value 0.989 | locus YCL069W, strain vba3, stronger effect = lower value 0.999 | locus YCR088W, strain abp1, stronger effect = lower value 0.993 | locus YDL005C, strain med2, stronger effect = lower value 0.972 | locus YDL035C, strain GPR1, stronger effect = lower value 0.988 | locus YDL040C, strain nat1, stronger effect = lower value 0.97 | locus YDL074C, strain BRE1, stronger effect = lower value 0.997 | locus YDL101C, strain DUN1, stronger effect = lower value 0.989 | locus YDL134C, strain PPH21, stronger effect = lower value 0.979 | locus YDL185W, strain tfp1, stronger effect = lower value 0.992 | locus YDL192W, strain arf1, stronger effect = lower value 0.991 | locus YDR001C, strain nth1, stronger effect = lower value 0.967 | locus YDR069C, strain doa4, stronger effect = lower value 0.969 | locus YDR101C, strain arx1, stronger effect = lower value 0.994 | locus YDR137W, strain rgp1, stronger effect = lower value 1.01 | locus YDR150W, strain NUM1, stronger effect = lower value 0.991 and 1.02 | locus YDR159W, strain sac3, stronger effect = lower value 0.972 | locus YDR162C, strain NBP2, stronger effect = lower value 1.01 | locus YDR195W, strain ref2 0.948 | locus YDR297W, strain sur2, stronger effect = lower value 0.99 | locus YDR318W, strain mcm21, stronger effect = lower value 0.977 | locus YDR334W, strain swr1, stronger effect = lower value 0.947 | locus YDR335W, strain msn5, stronger effect = lower value 0.982 | locus YDR363W, strain ESC2, stronger effect = lower value 0.928 | locus YDR388W, stronger effect = lower value 0.994 | locus YDR392W, strain spt3, stronger effect = lower value 1.05 | locus YDR502C, strain sam2, stronger effect = lower value 0.986 | locus YEL003W, strain gim4, stronger effect = lower value 0.976 | locus YEL037C, strain rad23, stronger effect = lower value 0.998 | locus YEL061C, strain CIN8 (second series), stronger effect = lower value 0.97 | locus YEL061C, strain CIN8, stronger effect = lower value 0.997 | locus YER002W, strain NOP16, stronger effect = lower value 0.974 | locus YER015W, strain faa2, stronger effect = lower value 0.996 | locus YER016W, strain bim1, stronger effect = lower value 1 | locus YER110C, stronger effect = lower value 0.985 | locus YER111C, strain swi4, stronger effect = lower value 0.998 | locus YER155C, strain BEM2 (second series), stronger effect = lower value 0.985 | locus YER155C, strain BEM2, stronger effect = lower value 0.996 | locus YER167W, strain BCK2, stronger effect = lower value 0.988 | locus YFR010W, strain ubp6, stronger effect = lower value 1.01 | locus YGL078C, strain dbp3, stronger effect = lower value 1 | locus YGL086W, strain mad1, stronger effect = lower value 0.974 | locus YGL167C, strain pmr1, stronger effect = lower value 0.984 | locus YGL173C, strain kem1, stronger effect = lower value 1.01 | locus YGL227W, strain vid30, stronger effect = lower value 0.956 | locus YGL240W, strain doc1, stronger effect = lower value 1.02 | locus YGL248W, strain PDE1, stronger effect = lower value 0.963 | locus YGL253W, strain hxk2, stronger effect = lower value 0.982 | locus YGR078C, strain PAC10, stronger effect = lower value 1.02 and 0.994 | locus YGR135W, strain pre9, stronger effect = lower value 0.981 | locus YGR229C, strain SMI1, stronger effect = lower value 0.983 | locus YGR252W, strain gcn5, stronger effect = lower value 0.956 | locus YHR013C, strain ard1, stronger effect = lower value 0.974 | locus YHR027C, strain rpn1, stronger effect = lower value 0.966 | locus YHR030C, strain SLT2, stronger effect = lower value 0.987 and 1.04 | locus YHR079C, strain IRE1 (second series), stronger effect = lower value 0.99 | locus YHR079C, strain IRE1, stronger effect = lower value 1.06 | locus YHR094C, strain hxt1, stronger effect = lower value 0.991 | locus YHR129C, strain ARP1, stronger effect = lower value 0.991 | locus YHR142W, strain chs7, stronger effect = lower value 0.956 | locus YHR200W, strain rpn10, stronger effect = lower value 0.987 | locus YIL066C, strain RNR3, stronger effect = lower value 0.971 | locus YIL073C, strain SPO22, stronger effect = lower value 0.989 | locus YIL125W, strain kgd1, stronger effect = lower value 0.992 | locus YIR030C, strain dcg1, stronger effect = lower value 0.991 | locus YJL092W, strain hpr5, stronger effect = lower value 0.978 | locus YJL095W, strain BCK1 (second series), stronger effect = lower value 0.964 | locus YJL095W, strain BCK1, stronger effect = lower value 0.981 and 1.03 | locus YJL115W, strain asf1, stronger effect = lower value 0.926 | locus YJL129C, strain trk1, stronger effect = lower value 0.971 | locus YJL134W, strain LCB3, stronger effect = lower value 0.992 | locus YJL154C, strain vps35, stronger effect = lower value 0.97 | locus YJL164C, strain tpk1, stronger effect = lower value 0.998 | locus YJL166W, strain qcr8, stronger effect = lower value 0.975 | locus YJL168C, strain set2, stronger effect = lower value 0.991 | locus YJL187C, strain SWE1 (second series), stronger effect = lower value 0.983 | locus YJL187C, strain SWE1, stronger effect = lower value 0.99 | locus YJR043C, strain POL32, stronger effect = lower value 1.01 | locus YJR066W, strain TOR1, stronger effect = lower value 0.931
